# BAZ2B inh: inhibitors of human BAZ2B bromodomain | AlphaScreen BAZ2B-H3K14Ac peptide displacement | Potency, µM (titrated, usually from 114 µM), for the others: at the top dose activity change, negative = inhibition, usual class: inhibitors | 360,000 compounds, 4.4% hits | AID 504333; also: % is scaled to controls: 0 for no effect and ±100 for the full control effect; nearly all actives have a fitted effect of over 60% in size
#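 BAZ2B 50 nM plus b-H3(5-23)K14Ac 50 nM, PBS pH 7.4/0.01% Tween-20, 30 min RT; compound added (max 110 uM), 30 min RT; streptavidin donor/Ni-chelate acceptor beads 10 ug/mL final, 20 min dark; AlphaScreen read.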
# G9a inh: inhibitors of human histone lysine methyltransferase G9a | AID 504332 | 350,000 compounds, 8.8% hits | G9a H3K9 monomethylation, AlphaScreen, 2 h | Potency, µM (series often up to 102 µM), inactives show at the top dose activity, negative = inhibition, actives largely listed as inhibitors | Q96KQ7; also: % is scaled to controls: 0 for no effect and ±100 for the full control effect; nearly all actives have a fitted effect of over 75% in size
# Target sequence (Q96KQ7 913-1193 limits assumed): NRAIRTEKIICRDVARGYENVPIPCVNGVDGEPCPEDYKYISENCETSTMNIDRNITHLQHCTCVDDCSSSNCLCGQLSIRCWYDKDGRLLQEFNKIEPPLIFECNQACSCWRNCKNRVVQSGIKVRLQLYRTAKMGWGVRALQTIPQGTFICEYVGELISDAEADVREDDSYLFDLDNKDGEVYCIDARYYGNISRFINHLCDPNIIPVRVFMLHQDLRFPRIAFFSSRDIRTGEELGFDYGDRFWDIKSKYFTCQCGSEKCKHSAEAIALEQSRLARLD
#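 Step 1: enzyme (final 20 nM) with compound, 15 min RT. Step 2: substrate peptide 500 nM and SAM 20 uM, 2 h RT. Step 3: anti-H3K9me1 antibody and AlphaScreen beads, 10 min, then plate read.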
# JMJD2A Tudor inh: inhibitors of human JMJD2A Tudor domain | O75164 | AlphaScreen JMJD2A-Tudor / H3K4me3 peptide binding | Potency, µM (series often up to 114 µM), for inactives: top-dose activity change, negative = inhibition, usual class: inhibitors | 390,000 compounds, 4.4% hits; also: % is scaled to controls: 0 for no effect and ±100 for the full control effect; nearly all actives have a fitted effect of over 50% in size
# GLS inh: blocks human kidney-isoform glutaminase activity | O94925 | GLS enzymatic activity, qHTS titration | Potency, µM (doses to about 45.5 µM), inactives show at the highest dose activity change, negative = inhibition, hits mostly inhibitors | 410,000 compounds, 0.21% hits | AID 624170; also: % is scaled to controls: 0 for no effect and ±100 for the full control effect
#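 Glutamate formation by hKGA was monitored fluorometrically using coupled glutamate oxidase, HRP and Amplex Red. Substrate was added as 1 mM L-glutamine solution; incubation was 30 min at RT after an initial read.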
# HP1b chromo inh: blocks HP1-beta chromodomain binding to methylated histone tails. AlphaScreen HP1-beta / biotin-H3K9me3 peptide binding. Potency, µM (titrated, usually from 114 µM), without a hit: top-dose activity change, negative = inhibition, hits mostly inhibitors. 390,000 compounds, 0.56% hits. P83916; also: nearly all actives have a fitted effect of over 70% in size
# Target sequence (P83916 whole entry, looked up): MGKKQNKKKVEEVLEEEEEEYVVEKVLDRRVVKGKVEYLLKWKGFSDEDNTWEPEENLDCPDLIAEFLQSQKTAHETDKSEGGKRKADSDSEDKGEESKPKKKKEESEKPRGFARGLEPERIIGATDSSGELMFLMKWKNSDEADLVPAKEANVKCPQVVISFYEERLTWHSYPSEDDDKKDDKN
#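 HP1-beta protein (50 nM final) preincubated 30 min at room temperature with biotinylated H3(1-18)K9me3 peptide (50 nM) in PBS pH 7.4, 0.01% Tween-20, then compound added for 30 min. AlphaScreen streptavidin donor/nickel chelate acceptor beads (10 ug/mL final), 30 min dark, luminescence read.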
# L3MBTL1 inh: L3MBTL1 (human) inhibition; Q9Y468; 230,000 compounds, 0.66% hits; Potency, µM (titrated, usually from 57.1 µM), for the others: top-dose activity, negative = inhibition, usual class: inhibitors; AlphaScreen L3MBTL1–H3K9me1 peptide binding; also: % is scaled to controls: 0 for no effect and ±100 for the full control effect; nearly all actives have a fitted effect of over 60% in size
#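 Displacement of a biotinylated histone H3(1-15) peptide monomethylated at Lys9 (75 nM) from L3MBTL1 (50 nM) was measured by AlphaScreen after a 30 min room-temperature compound incubation; cefsulodin titration served as intraplate control.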
# * hit, by the source's call; ? = inconclusive; / = not tested or not shown; [ ] = remark or other dose. Compounds with a hit are over-represented: about 10% of the library has one in this group of screens. Calls follow the shape of the dose curve; as a rule, active = well fitted curve in the direction sought with a large enough effect; inconclusive = small, poorly fitted or top-dose-only effect, or another doubt; inactive = no such curve, though single readings can be large; an effect the other way counts as inactive or inconclusive. Potency is read from the fitted curve at half-maximal effect.
SMILES,BAZ2B inh,G9a inh,JMJD2A Tudor inh,GLS inh,HP1b chromo inh,L3MBTL1 inh
CC(C)C[C@@H](CN)NC(=O)c1nc[nH]c1C(=O)N[C@@H](Cc1c[nH]c2ccccc12)C(=O)CNC[C@H](C)NC(=O)c1nc[nH]c1C(=O)N[C@@H](C)C(=O)O,/,/,56µM*,?,14%,/
Cc1[nH]c(=S)[nH]c(=O)c1CCCO,-16%,71µM*,-7%,-3%,24%,-6%
CCOc1ccc2[nH]c(=O)c(CN(CCN3CCCC3)C(=S)Nc3ccccc3OCC)cc2c1,-26%,-25%,-22%,6%,44%,-20%
CCc1ccc(-n2nc(CO)c(C(=O)NCc3ccccn3)n2)cc1,-30%,?,-7%,4%,61%,/
Cc1cc2c(s1)c1cnn(Cc3cc(F)cc(F)c3)c(=O)c1n2C,/,/,-9%,/,/,/
CC(C)Oc1ccc(C(=O)N(Cc2ccc(N(C)C)cc2)Cc2ccco2)cc1,13µM*,11µM*,25µM*,1%,?,/
CCOc1ccc(C2C(C(=O)c3ccco3)=C(O)C(=O)N2CCCn2ccnc2)cc1 (stereo unspecified),-2%,?,45µM*,-12%,22%,-1%
COc1cccc(NC(=O)CCC2CCN(C(=O)c3cncs3)CC2)c1,2%,40µM*,-5%,5%,30%,/
CC1C/C(=N/Nc2ccc([N+](=O)[O-])cc2[N+](=O)[O-])CC(C)(C)C1 (stereo unspecified),10µM*,10µM*,5.6µM*,-12%,8.9µM*,?
CCOC(=O)N1CCC(=NNc2ccc(S(N)(=O)=O)cc2[N+](=O)[O-])CC1,-28%,?,-9%,-9%,29%,-15%
CC(C)C1Oc2cc3oc(=O)ccc3cc2C1=O (stereo unspecified),-12%,79µM*,1%,3%,33%,-1%
COc1ccc(C(=O)Oc2cccc3cccnc23)cc1[N+](=O)[O-],14µM*,2%,?,22%,18%,?
Fc1cccc(Cl)c1/C=N/n1c(-c2cccnc2)n[nH]c1=S,?,?,3.2µM*,-29%,3%,/
COc1ccc(NC(=O)/C(C#N)=C\c2ccc(Br)o2)cc1,?,/,56µM*,-9%,-33%,/
Cc1ccc(S(=O)(=O)NC(=O)NC2CCCCC2)cc1,/,5%[12.7 µM],/,8%,/,/
O=C(NCC(=O)N(CCc1ccccc1)C(C(=O)NC1CCCC1)c1cccnc1)c1ccco1 (stereo unspecified),4%,?,-4%,2%,9%,3%
CCOc1ccc(Nc2ncnc3c2nc2n3CCCCC2)cc1,-3%,15%[59 µM],-5%,42%,29%,/
Oc1c(I)cc(I)c2cccnc12,9%,50µM*,56µM*,6%,-20%,-7%
O=C(O)COc1ccc(/C=N/NC(=O)C2CCCN2S(=O)(=O)c2ccc(Cl)cc2)cc1 (stereo unspecified),3%,45µM*,-6%,-2%,31%,/
C=CCOc1ccccc1CNCc1ccc(F)cc1,-11%,-38%,-1%,-1%,36%,7%[11.4 µM]
CCCCn1c(N)c(N(CCOC)C(=O)c2ccc(-n3c(C)ccc3C)cc2)c(=O)[nH]c1=O,5%,45µM*,1%,9%,64%,0%
CC(C)(C)C(=O)N1CCc2cc(-c3csc(N)n3)ccc21,50µM*,0%[0.501 µM],-29%,22%,-13%,-3%
O=P(c1ccccc1)(c1ccccc1)c1nc(-c2ccc(Cl)cc2)oc1N1CCOCC1,45µM*,?,?,-17%,-30%,-7%
COc1cc(C=Nc2cccc(C)c2)c(O)c([N+](=O)[O-])c1,50µM*,-21%[59 µM],?,6%,-32%,-15%
O=C(NCC(c1ccc2c(c1)OCO2)N1CCN(c2ccccc2)CC1)c1ccc(F)c(F)c1 (stereo unspecified),-29%,?,-31%,8%,17%[57 µM],/
SMILES,BAZ2B inh,G9a inh,JMJD2A Tudor inh,GLS inh,HP1b chromo inh,L3MBTL1 inh
O=C(O)c1cnn(-c2ccccc2)c1-c1ccncc1,?,50µM*,-27%,?,4%,/
CCOc1ccc(NC(=O)Cn2c(=O)n(Cc3ccc(C(=O)NCc4ccc(C)cc4)cc3)c(=O)c3ccccc32)cc1,?,-29%[59 µM],-18%,-4%,9%,/
C=CCn1c(SCC(=O)NNC(=S)Nc2ccccc2)nnc1-c1ccccc1,4%,-19%[59 µM],9%,0%,39%,6%
CCn1c(-c2cc(-c3ccc(C)cc3)nc3ccccc23)n[nH]c1=S,?,8.9µM*,-33%,5%,-16%,-17%
CCOc1ccc(NC(=O)c2cccc(N3CCCS3(=O)=O)c2)cc1,-5%,7%[59 µM],-9%,6%,22%,/
FC(F)(F)c1cccc(CN2CCN(c3ncccn3)CC2)c1,/,/,-16%,-1%,50%,/
CCOC(=O)c1c(NC(=O)CSc2cn(CCNC(=O)c3c(F)cccc3F)c3ccccc23)sc2c1CCC2,-35%,-35%[59 µM],-17%,2%,17%,/
COc1ccc(/C=C/C(=O)NCC(=O)N2CCC(N(C)CCN3CCOCC3)CC2)cc1OC,50µM*,7.9µM*,?,11%,?,/
COCCCN=Cc1c(C)[nH]n(-c2ccc(Br)cc2Br)c1=O,/,50µM*,-16%,-2%,-5%,/
Cc1ccccc1NC(=O)CSc1nccn1C,-16%,8%[59 µM],-3%,3%,42%,/
CC(CN(C)C)CN1c2ccccc2S(=O)(=O)c2ccccc21 (stereo unspecified),/,/,/,-7%,/,/
Cc1ccccc1C(=O)Nc1nc(-c2nnn(-c3ccc(C(C)C)cc3)c2C)ns1,-2%,-6%[59 µM],-10%,3%,30%,/
O=C(O)CC1S/C(=N/N=C/c2ccc(-c3ccc(Cl)cc3[N+](=O)[O-])o2)NC1=O (stereo unspecified),?,14µM*,?,7%,-9%,/
COc1cc(C(CC(=O)NCc2ccc(F)cc2)N2Cc3ccccc3C2=O)cc(OC)c1OC (stereo unspecified),-8%,-6%[59 µM],-4%,3%,18%,/
CSCCC1NC2(C(=O)Nc3c(Cl)cccc32)[C@@H]2C(=O)N(C3CCCC3)C(=O)[C@H]12 (stereo partly specified),-24%,71µM*,?,-24%,4%,-21%
Cc1cc(C)nc(NCC(O)CNc2ccccc2Cl)n1 (stereo unspecified),-32%,7.1µM*,56µM*,17%,14%,21%[11.4 µM]
Cn1c(NCCCCO)nc2c1c(=O)n(Cc1ccc(Cl)cc1)c(=O)n2C,-18%,8%[59 µM],-22%,13µM*,7%,/
CCc1c(-c2ccccc2)nc2sc3c(c2c1N)CCCC3,-29%,2%,-22%,2%,10%,-9%
O=C(Cc1ccccc1)Nc1sc2c(c1C(=O)Nc1ccc(Br)cc1)CCCC2,4%,-36%[59 µM],-12%,-11%,34%,/

# Screens deposited in PubChem by National Center for Advancing Translational Sciences (NCATS).
